LmPK inhibitor – blocks Leishmania mexicana pyruvate kinase activity. Potency, µM (titrated, usually from 57.5 µM), for inactives: top-dose activity change, negative = inhibition, actives largely listed as inhibitors. 0.37% of 290,000 active. AID 1721. purified LmPK, Kinase-Glo ATP luminescence, 1 h. Q27686
Target sequence (Q27686 whole entry, looked up): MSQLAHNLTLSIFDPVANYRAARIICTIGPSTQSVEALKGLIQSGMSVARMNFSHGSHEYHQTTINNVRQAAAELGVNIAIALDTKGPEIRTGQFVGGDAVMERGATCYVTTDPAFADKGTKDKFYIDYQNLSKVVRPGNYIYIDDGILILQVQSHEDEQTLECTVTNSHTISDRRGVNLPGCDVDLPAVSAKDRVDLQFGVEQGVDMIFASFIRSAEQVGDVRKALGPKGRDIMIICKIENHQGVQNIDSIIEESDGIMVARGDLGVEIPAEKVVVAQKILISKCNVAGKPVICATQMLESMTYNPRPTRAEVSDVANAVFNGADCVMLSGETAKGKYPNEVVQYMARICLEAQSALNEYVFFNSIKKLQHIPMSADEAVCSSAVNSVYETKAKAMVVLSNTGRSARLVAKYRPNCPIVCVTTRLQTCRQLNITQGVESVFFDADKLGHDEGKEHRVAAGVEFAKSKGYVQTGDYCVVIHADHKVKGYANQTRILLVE
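0.1 nM LmPK, 0.5 mM PEP, 0.1 mM ADP; 50 mM imidazole pH 7.2, 7 mM MgCl2, 50 mM KCl; 1 h RT. Kinase-Glo luminescence readout, normalized to no-enzyme (full inhibition) and uninhibited wells.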
Giardia FBPA inh – inhibitors of Giardia lamblia fructose-1,6-bisphosphate aldolase. A8B2U2. purified Giardia FBPA. Potency, µM (top dose mostly 59.6 µM), inactives show top-dose activity, negative = inhibition, actives largely listed as inhibitors. 0.71% of 290,000 active. AID 2451; also: nearly all actives have a fitted effect of over 55% in size
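Giardia FBPA (40 nM reagent) was preincubated 10 min at RT with compound (up to 57.5 uM final), then substrate plus GAPDH/TPI/NAD/arsenate coupling system with diaphorase/resazurin was added; resorufin fluorescence (525/598 nm) was read after 20 min.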
RE007 growth inh – less growth of the S. pombe RE007 Vpr strain; S. pombe RE007 Vpr strain, BacTiter-Glo ATP luminescence, 24 h; 0.21% of 360,000 active; Potency, µM (titrated, usually from 92.2 µM), for the others: at the top dose activity change, negative = less growth, usual class: inhibitors; active = well fitted falling curve with a large enough effect; inconclusive = small, poorly fitted or top-dose-only effect; inactive = no such curve, though single readings can be large or run the other way; also: nearly all actives have a fitted effect of over 50% in size
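Fission yeast strain RE007, carrying one chromosomally integrated HIV-1 vpr copy, was seeded at OD 0.01 in PMG+AL medium with 23 nL pinned compound. After 24 h at 30 °C and 99% humidity, viability was read by BacTiter-Glo luminescence.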
TbPYK inhibitor – blocks Trypanosoma brucei pyruvate kinase; TbPYK enzyme, Kinase-Glo Plus ATP luminescence, 45 min; Potency, µM (titrated, usually from 76.8 µM), for the others: top-dose activity, negative = inhibition, actives largely listed as inhibitors; 0.12% of 410,000 active; also: nearly all actives have a fitted effect of over 50% in size
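Quantitative HTS: titrated library compounds versus trypanosomal pyruvate kinase in TEA buffer (pH 7.2) containing KCl, MgCl2, BSA and Tween-20. Reactions were initiated with ADP, 130 uM final. Kinase-Glo Plus luminescence was read after 45 min at RT.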
Active calls of the source: *; ? = inconclusive; nt = no result given; [ ] = another dose, or the depositor's remark. A selection: hits, their analogues and other compounds. The true share with any hit is near 0.95%. Unless noted, calls follow the shape of the dose curve; as a rule, active = well fitted curve in the direction sought with a large enough effect; inconclusive = small, poorly fitted or top-dose-only effect, or another doubt; inactive = no such curve, though single readings can be large; an effect the other way counts as inactive or inconclusive. % is scaled to controls: 0 for no effect and ±100 for the full control effect; potency is read from the fitted curve at half-maximal effect.

SMILES	LmPK inhibitor	Giardia FBPA inh	RE007 growth inh	TbPYK inhibitor
Nc1c(O)ccc2c1C(=O)c1ccccc1C2=O	14µM*	?	?	?
Cc1cc(NC(=O)c2cc(C)on2)no1	1%	4%	-7%	-2%
CNC(=O)/C(C#N)=C/c1cccc(Oc2ccccc2)c1	2%	-7%	18µM*	1%
CN(C)C(=S)NC1CCS(=O)(=O)C1 (stereo not given)	7%	-4%	?	-6%
COc1ccc(NC(=O)CC(C(=O)O)C(C)c2ccccc2)cc1 (stereo not given)	-3%	7%	9%	5%
CCOc1cc(OCC)cc(C(=O)NC(=S)Nc2cccc(C(F)(F)F)c2)c1	6%	-1%	47%	-5%
CCC[C@]1(CCc2ccccc2)CC(O)=C([C@H](CC)c2cccc(NS(=O)(=O)c3ccc(C(F)(F)F)cn3)c2)C(=O)O1	nt	nt	nt	4%
O=C(Nc1ccc(C(=O)OCc2cc(=O)n3c4c(sc3n2)CCCC4)cc1)c1ccccc1	nt	nt	nt	1%
Cc1cc(-c2cc(-c3ccc(Cl)cc3)nc(N)c2C#N)co1	-3%	?	45µM*	?
S=c1[nH]nc(Cc2ccccc2)n1-c1ccccc1	?	3%	6%	?
CCn1c(Cc2ccccc2)n[nH]c1=S	-2%	-6%	-10%	?
CN(C)c1ccc(CNC(=O)CCn2c(=O)c3cccn3c3ccc(F)cc32)cc1	nt	nt	nt	-4%
Cc1ccc(N2C(=O)C3C4C=CC(CNC(=S)N5CCN(c6cccc(C)c6)C(C)C5)(O4)C3C2=O)cc1 (stereo not given)	-2%	2%	2µM*	-15%
CN=c1sc(C(=O)Nc2cccc(Cl)c2)cc(=O)n1C	2%	1%	0%	20µM*
O=C(NCC1CC1)c1ccc2c3n(nc2c1)-c1ccccc1CO3	14µM*	-4%	-22%	?
CC(=O)C1(O)Cc2c(O)c3c(c(O)c2C(OC2CC(N)C(O)C(C)O2)C1)C(=O)c1c(O)cccc1C3=O (stereo not given)	nt	nt	nt	2%
O=C(C=Cc1cccc(O)c1)c1ccccc1O	nt	nt	25µM*	4%
Fc1ccc(-[n+]2nc(Nc3ccccc3)sc2-c2c3ccccc3cc3ccccc23)cc1	2%	22µM*	-10%	1%
COc1cc(OC)cc(C(=O)NCc2n[nH]c(=S)n2-c2ccccc2OC)c1	?	-17%	6%	11µM*
CC1=NOC(=O)/C1=C\c1ccc(-c2ccc(Br)cc2)o1	-2%	-12%	?	5%
CN(Cc1nc(-c2cccs2)no1)CC1COCCO1 (stereo not given)	7%	5%	20%	0%
O=S(=O)(c1ccc(=S)[nH]c1)N1CCOCC1	nt	nt	-7%	7.9µM*
Cn1cccc1/C=N/n1c(-c2ccc(C(C)(C)C)cc2)n[nH]c1=S	20µM*	nt	13%	?
O=[N+]([O-])c1cc2oc3c(c2c(C=NCc2ccncc2)c1O)CCCC3	14µM*	?	?	?
Cc1ccc(NNS(=O)(=O)c2ccc(C)cc2)cc1	34%	nt	32µM*	?
SMILES	LmPK inhibitor	Giardia FBPA inh	RE007 growth inh	TbPYK inhibitor
COc1cc(O)oc1C=Nc1ccc(Cl)cc1	-3%	0%	-4%	-2%
Cc1ccccc1-c1nn2c(=O)cc(CN3CCN(C(=O)c4ccccc4Br)CC3)nc2s1	nt	nt	nt	2%
COCc1nnc(NC(=O)COc2ccc3c(c2)OCO3)s1	-4%	-23%	3%	2%
COc1ccccc1CNc1ccc(-c2nc(-c3ccncc3)no2)cc1[N+](=O)[O-]	nt	nt	nt	1%
O=C(C=Cc1ccccc1O)c1ccccc1O	nt	nt	35µM*	5%
O=C1C2C3C=CC(CO)(O3)C2C(=O)N1c1ccccc1-c1ccccc1 (stereo not given)	18µM*	-20%	13µM*	?
Cc1ccc(C(=O)NNC(=S)NC(=O)c2ccccc2)cc1	nt	nt	-16%	-12%
Cc1ccc(-n2c(Cc3cccc4ccccc34)n[nH]c2=S)c(C)c1	-12%	0%	1%	?
O=C1C=C(O)c2cccc3cccc1c23	0%	-7%	11%	-2%
OCCC1CN(Cc2c(O)ccc3ccccc23)CCN1CCc1ccccc1 (stereo not given)	7%	20µM*	-17%	-12%
CC1=C/C(=N\OS(=O)(=O)c2ccccc2)C(C(C)C)=CC1=O	-3%	11µM*	?	-3%
CCCc1nc2c(=O)n(C)c(=O)nc-2n(C)n1	-1%	5µM*	-14%	-20%
COc1ccc2nc(NC(=O)c3ccoc3C)sc2c1	5µM*	5%	?	?
Nc1nc(-c2cccc(Br)c2)cs1	-4%	-5%	14µM*	0%
COc1ccc(OC)c2sc(N3CCc4ccccc4C3)nc12	2%	-14%	10%	0%
CCCC[C@@H](CC)COC(=O)C[C@H](C(=O)OC[C@H](CC)CCCC)S(=O)(=O)O	nt	nt	nt	-7%
CC1CCN(C(=O)Cn2ncc3c4ccccc4n(Cc4ccc(Cl)cc4)c3c2=O)CC1	nt	nt	nt	2%
Cc1cccc(C)c1NC(=S)NC(=O)c1ccc(Br)o1	1%	-12%	-21%	-20%
CC1CCN(S(=O)(=O)c2ccc3ncn(CC(=O)Nc4ccccc4C(F)(F)F)c(=O)c3c2)CC1	nt	nt	nt	4%
O=c1c2ccccc2sn1-c1ccccc1	?	?	8.9µM*	?
CCOc1ccc(NC(=O)N2CC=C(c3c[nH]c4ccccc34)CC2)cc1	nt	nt	nt	0%[15.4 µM]
COc1ccc(CN2CCN(CCCc3ccccc3)C(CCO)C2)c(OC)c1 (stereo not given)	-11%	2%	-3%	0%
COc1ccc2[nH]c3c(=O)n(CCCCC(=O)NCCN4CCCC4)c(=S)[nH]c3c2c1	7.1µM*	-14%	-5%	6.3µM*
CCOc1ccc(NC(=O)c2c(NCc3cccnc3)sc3c2CCC(C)C3)cc1 (stereo not given)	nt	nt	nt	14µM*
O=C(Nc1nc2ccccc2[nH]1)c1ccc(F)cc1	13µM*	-8%	-22%	-29%
SMILES	LmPK inhibitor	Giardia FBPA inh	RE007 growth inh	TbPYK inhibitor
Cc1cccc(C)c1OC(=O)CSc1nnc(CNC(=O)c2ccccc2)o1	nt	nt	nt	-11%
CCOc1ccc(/C=N/NC(=O)c2[nH]ncc2Br)c(O)c1	7.9µM*	12%	?	?
COc1ccccc1-c1ccc2ncnc(NC3CCNCC3)c2c1	nt	5%	nt	nt
COc1ccc(OCC(=O)Nc2nccs2)cc1	25µM*	1%	-6%	-25%
COc1ccc(-c2n[nH]c(=S)n2-c2ccccc2C)cc1	28µM*	24%	-5%	?
O=C(CCN1CCc2ccccc2C1)c1ccc2c(c1)OCCO2	5%	-2%	7.9µM*	-24%
CN1/C(=N\O)c2cccc3cccc1c23	-2%	8.9µM*	-10%	-10%
CC1CN(CCOCCSc2ccccc2)CC(C)O1 (stereo not given)	0%	-6%	-4%	3%

Compound activity as filed in PubChem.
